# Out of some 310,000 compounds screened, about 14,000 (4.5%) showed an effect of 50% or more. The effect is printed as a negative number. The entries come from a sample that favours strong results as a whole.
# Target: human ether-à-go-go-related gene (hERG) potassium channel (human, UniProt Q12809)
# Assay: primary screen, population patch clamp on CHO cells stably expressing hERG; higher = less effect of the substance
# 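Also: peak tail current of the secondary pulse compared with the same well before compound.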
# Sequence of human ether-à-go-go-related gene (hERG) potassium channel (Q12809 whole entry, looked up): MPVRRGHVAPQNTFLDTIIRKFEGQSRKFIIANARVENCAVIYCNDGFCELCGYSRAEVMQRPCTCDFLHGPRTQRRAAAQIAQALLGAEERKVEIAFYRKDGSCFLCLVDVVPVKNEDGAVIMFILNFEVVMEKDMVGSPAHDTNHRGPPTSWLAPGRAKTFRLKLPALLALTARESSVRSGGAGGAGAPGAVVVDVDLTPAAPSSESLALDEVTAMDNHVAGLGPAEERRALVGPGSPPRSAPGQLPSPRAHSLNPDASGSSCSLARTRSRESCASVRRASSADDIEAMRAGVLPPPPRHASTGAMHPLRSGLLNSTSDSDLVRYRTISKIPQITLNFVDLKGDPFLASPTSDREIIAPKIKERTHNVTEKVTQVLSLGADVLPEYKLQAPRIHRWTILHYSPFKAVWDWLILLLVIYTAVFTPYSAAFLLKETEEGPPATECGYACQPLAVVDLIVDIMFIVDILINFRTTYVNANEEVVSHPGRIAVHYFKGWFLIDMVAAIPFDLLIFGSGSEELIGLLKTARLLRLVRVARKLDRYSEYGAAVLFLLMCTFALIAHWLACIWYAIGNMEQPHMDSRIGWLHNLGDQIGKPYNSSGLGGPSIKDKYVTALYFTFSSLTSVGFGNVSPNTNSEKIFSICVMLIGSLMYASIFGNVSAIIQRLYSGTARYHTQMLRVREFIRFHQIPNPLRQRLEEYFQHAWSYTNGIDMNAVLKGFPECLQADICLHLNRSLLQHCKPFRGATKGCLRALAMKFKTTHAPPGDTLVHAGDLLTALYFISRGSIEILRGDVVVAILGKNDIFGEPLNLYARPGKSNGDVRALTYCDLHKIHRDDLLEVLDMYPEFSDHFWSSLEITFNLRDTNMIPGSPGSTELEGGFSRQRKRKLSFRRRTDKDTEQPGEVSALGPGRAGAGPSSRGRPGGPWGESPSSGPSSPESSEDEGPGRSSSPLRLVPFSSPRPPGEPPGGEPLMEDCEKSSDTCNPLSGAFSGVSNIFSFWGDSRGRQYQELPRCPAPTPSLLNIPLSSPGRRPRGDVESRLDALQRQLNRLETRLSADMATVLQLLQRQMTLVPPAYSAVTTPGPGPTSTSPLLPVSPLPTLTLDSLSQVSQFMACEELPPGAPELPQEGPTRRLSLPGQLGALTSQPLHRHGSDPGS
row,Compound,"hERG current change (%, negative = inhibition) at 10uM"
1,O=C(Nc1ccccc1)N1CCN(CCc2ccccc2)CC1,-14.5%
2,COCCNC(=O)c1cc2sc3ccccc3c2s1,-8.28%
3,CCCCCC(=O)N1CC2(CC(c3cccc(NC(=O)c4ccccc4)c3)=NO2)C[C@@H]1C(N)=O (some centres unmarked),-54.6%
4,O=c1c(C(c2ccc(F)cc2)c2c(O)nc3n(c2=O)CCCS3)c(O)nc2n1CCCS2,9.97%
5,Cc1cc(C)n(-c2cc(N3CCN(S(=O)(=O)c4ccc(Br)cc4)CC3)ccc2[N+](=O)[O-])n1,-21.3%
6,Cc1nc2ccccc2c2oc(C(=O)NCCCN3CCCC(C)C3)cc12 (centres unmarked),-19%
7,CCOP(=O)(OCC)C(NC(=O)Nc1cccc(Cl)c1)c1ccccc1 (centres unmarked),5.75%
8,COC(CN(C)C(=O)c1cn(C)c2ccc(S(=O)(=O)N(C)C3CCCCC3)cc2c1=O)OC,10.3%
9,CC(=O)c1ccc(NC(=S)N(C)C2CCN(C)CC2)cc1,-4.16%
10,CC1(CCC(=O)N2CCCC(N3CCN(c4ccc(F)cc4)CC3)C2)CC1 (centres unmarked),-64.7%
11,O=C(CN1CCN(S(=O)(=O)c2ccc(Br)cc2)CC1)Nc1ccc2c(c1)OCO2,-62.4%
12,CN(C)CCCNC(=O)/C(=C\c1ccc(-c2cccc([N+](=O)[O-])c2)o1)NC(=O)c1ccccc1,-81.2%
13,CC(C)c1nc(N2CCN(C(=O)c3ccccc3)CC2)c(C#N)c2c1COC(C)(C)C2,-40.8%
14,CCOC(=O)N1CCC(N2CCN(Cc3ccc(F)c(F)c3)C(CCO)C2)CC1 (centres unmarked),-44.7%
15,O=C(NCc1ccco1)/C(=C/c1ccc(Cl)cc1)NC(=O)c1ccco1,-14%
16,CCN(CC)CCCNC(=O)c1nn(-c2ccc(OC)cc2OC)c(=O)c2ccccc12,-0.745%
17,O=C(CSc1nnc(-c2ccco2)n1Cc1ccco1)Nc1ccccc1,-70.7%
18,Brc1ccc2ncnc(NCc3cccnc3)c2c1,-60.2%
19,O=C(c1cc[n+]([O-])cc1)N1CCCC(N2CCN(c3cccc(C(F)(F)F)c3)CC2)C1 (centres unmarked),-6.27%
20,C=CCSc1nnc(COc2ccc(=O)n(-c3ccccc3)n2)n1CC,-2.15%
21,Cc1cc(C)cc(OCC(O)CN2CCN(C(=O)c3ccco3)CC2)c1 (centres unmarked),-43.7%
22,CCn1cc(C(=O)NCc2ccc3c(c2)OCO3)c(=O)c2cc(F)c(N3CCN(C)CC3)cc21,-37.2%
23,Cn1c(N2CCNCC2)nc2ccccc21,-15.7%
24,O=C(NC1CCN(C(=O)c2cccc([N+](=O)[O-])c2)CC1)c1ccccc1,-32.8%
25,CC(C)[C@H](NC(=O)OC(C)(C)C)C(=O)N1CCC(C(=O)N[C@@H](C)C(=O)Nc2ccc(F)cc2)CC1,10.7%
26,Cc1cccc(N(Cc2cc3ccc(C)cc3[nH]c2=O)C(=O)c2ccco2)c1,-8.8%

# From publication PMC4336329 (PLoS ONE, 2015)
